The text below walks through data of PubChem BioAssay (NCATS).

Where “and” joins values, the source holds several entries; their conditions need not be identical. Identical values can stand only once. Inconclusive results are not listed. A number with no mark means an inactive call. Calls of active or inactive are those of the source. Calls follow the shape of the dose curve; as a rule, active = well fitted inhibition curve with a large enough effect; inconclusive = small, poorly fitted or top-dose-only effect; inactive = flat fitted curve, though single readings scatter.

Assay [1] has as its system W2. Description: qHTS profiling for inhibitors of Plasmodium falciparum proliferation (AID 504749). Also: potency is read from the fitted curve at half-maximal effect. As to conditions: P. falciparum in erythrocytes, SYBR Green DNA, 72 h; series mostly up to 28.7 µM. An outline of the steps: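 P. falciparum-infected erythrocytes (0.3% parasitemia, 2.5% hematocrit final) were exposed to compounds for 72 h at 37 C in 5% CO2, then lysed with SYBR Green buffer overnight at room temperature; parasite DNA fluorescence was normalized to artemisinin and DMSO controls.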
(Quantitative high-throughput screening tests each substance at several concentrations.)

Assay [2] deals with HaCat. Description: Cytotoxic Profiling of Annotated Libraries Using Quantitative High-Throughput Screening (AID 1296008). Also: potency is read from the fitted curve at half-maximal effect. As to max response: % is scaled to controls: 0 for no effect and ±100 for the full control effect. As to conditions: Five cell lines viability, CellTiter-Glo ATP luminescence, 48-72 h; max response: stronger effect = lower value. An outline of the steps: (§1)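 Compounds were pin-transferred onto cells and incubated 48 or 72 hr at 37 degree Celsius, 95% humidity. CellTiter-Glo was added, plates sat 10 min at room temperature, then ATP-coupled luminescence was imaged as the viability read-out.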
(ATP-based viability assays read luminescence as a measure of living cells.)

Assay [3] has as its system KB-3-1. The assay is described as above. As to conditions: Five cell lines viability, CellTiter-Glo ATP luminescence, 48-72 h; max response: stronger effect = lower value. Summed up: as §1
The subject of assay [4] is NIH3T3. The description is as above. As to conditions: Five cell lines viability, CellTiter-Glo ATP luminescence, 48-72 h; max response: stronger effect = lower value. Summed up:
as §1

Assay [5] has as its system HACAT. The assay can be described thus: qHTS assay to identify novel small-molecules to repurpose for Merkel cell carcinoma treatment (AID 1296009). As to conditions: MCC and control cell lines, CellTiter-Glo viability, 72 h; at 44.8 µM (top of the series) unless noted. An outline of the steps:
(§2)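 Cells exposed to NPC (8-point) and MIPE (11-point) compound dilutions for 72 hr at 37 degree celsius; viability read by CellTiter-Glo luminescence, normalized to no-cell and DMSO in-plate controls.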

Assay [6] deals with MCC-13. The description is as above. As to conditions: MCC and control cell lines, CellTiter-Glo viability, 72 h; series mostly up to 46 µM. Summed up:
as §2

In assay [7] the test system is CRL-7250. The description is as above. As to conditions: MCC and control cell lines, CellTiter-Glo viability, 72 h. An outline of the steps:
as §2

Assay [8] concerns HEK293. Description: Cytotoxic Profiling of Annotated Libraries Using Quantitative High-Throughput Screening (AID 1296008). Also: potency is read from the fitted curve at half-maximal effect. As to max response: % is scaled to controls: 0 for no effect and ±100 for the full control effect. As to conditions: Five cell lines viability, CellTiter-Glo ATP luminescence, 48-72 h; max response: stronger effect = lower value. An outline of the steps: as §1
Assay [9] relates to HEK293T. The assay can be described thus: qHTS assay to identify novel small-molecules to repurpose for Merkel cell carcinoma treatment (AID 1296009). As to conditions: MCC and control cell lines, CellTiter-Glo viability, 72 h; at 44.8 µM (top of the series) unless noted. An outline of the steps: as §2
Where [10] appears, read: at 44.8 µM (top of the series) unless noted.
Also: nearly all actives have a fitted effect of over 60% in size.

For `C[C@](O)(CS(=O)(=O)c1ccc(F)cc1)C(=O)Nc1ccc(C#N)c(C(F)(F)F)c1`, the Potency result in [1] is “inactive”. The call in assay [2], in assay [5] and in assay [6] was inactive. Also, the max response was 5.52% in assay [3] and -9.3% in assay [4].

As for `O=P(O)(O)C(O)(Cn1ccnc1)P(=O)(O)O`, the outcome in assay [7] (setting [10]) was “inactive [at 17.4 µM]”.

As for `O=c1oc2ccccc2c(O)c1Cc1c(O)c2ccccc2oc1=O`, in assay [1], the Potency entry is “inactive”. Further, the result in assay [2], in [4], in [5] and in assay [6] was inactive.

`O=C(CCCl)NCCc1ccccc1`: in [7] (setting [10]), the outcome was inactive.

With `Clc1ccccc1N1CCNCC1`, the result in assay [8], in assay [2], in assay [4], in assay [5], in assay [9] and in [6] was inactive.

Take `Clc1ccc2c(c1)C(c1ccccc1)=NCc1nncn1-2`: in [1], the Potency entry was “inactive”. The max response in assay [3] was 2.88%.

Take `C[C@@H]1CC2=CC(=O)CC[C@@H]2[C@H]2CC[C@@]3(C)[C@@H](CC[C@]3(C)O)[C@@H]21`: the max response in assay [2] is -11%; in assay [4], -27.8%. Also, in [6], the compound was called inactive.

Turning to `Cc1nnc2n1-c1ccc(Cl)cc1C(c1ccccc1Cl)=NC2`, the max response in assay [3] is 1.66%.

On to `O=C1Nc2ccc(Cl)cc2C(c2ccccc2Cl)=NC1O` (centres undefined), for which the Potency entry in assay [1] was “inactive”. In addition, in [3], the max response is 3.46%.

`CC(C)c1c(CN(C)C(C)Cc2ccccc2)n(C)n(-c2ccccc2)c1=O` (centres undefined): the Potency in assay [8] was 8.41 µM (active). In addition, the max response in assay [3] is 1.6%; in assay [4], 4.46%. In assay [6], the compound was classed as inactive.

Turning to `O=C1Nc2ccc(Cl)cc2C(c2ccccc2)=NC1O` (centres undefined), in [1], the Potency result is “inactive”. Also, in assay [3], the max response is -4.67% and -16.2%.

For the compound `CN[C@@H](C)Cc1ccccc1`, the max response in assay [3] is -3.3%.

For the compound `C[C@]12CC[C@@H]3c4ccc(OC(=O)N(CCCl)CCCl)cc4CC[C@H]3[C@@H]1CC[C@@H]2O`, the Potency result in assay [1] was “inactive”. Also, in [8], the Potency was 29.9 µM (active). Also, the max response in assay [3] is -1.74%. The compound was classed as inactive in [6].

As to `O=C(Nc1ccc(Br)cc1)c1cc(Br)cc(Br)c1O`, in assay [1], the Potency result was “inactive”. The call in [2], in assay [5] and in [6] was inactive. Besides, the max response in assay [3] was -24%; in assay [4] it was -23.1%.

For `CC(C(=O)O)c1ccc2c(c1)CC(=O)c1ccccc1S2` (centres undefined), the compound was called inactive in assay [7] (setting [10]).

Take `COc1cccc(C(=O)CCN[C@@H](C)[C@H](O)c2ccccc2)c1`: the call in assay [2], in assay [5] and in assay [6] was inactive. For the same compound, the max response in assay [3] is 25.7%; in assay [4], -18.8%.

For the compound `CN1C[C@H](C(=O)N[C@]2(C)O[C@@]3(O)[C@@H]4CCCN4C(=O)[C@H](Cc4ccccc4)N3C2=O)C=C2c3cccc4[nH]cc(c34)C[C@H]21`, the Potency in assay [1] was 0.0536 µM (active). Also, in assay [3], the max response is -3.72%.

Regarding `CCN1CCC[C@H]1CNC(=O)c1c(O)c(Cl)cc(Cl)c1OC`, the result in [7] (setting [10]) was inactive.

As to `COc1ccc2c(c1)C13CCCC[C@@H]1C(C2)N(C)CC3` (some centres undefined), the Potency in [1] was 1.2 µM (active). The max response in assay [3] is 18.3%.

Take `CCCC(C)(COC(N)=O)COC(N)=O`: the max response in assay [3] is 1.51%.

Regarding `Cc1cnc(NS(=O)(=O)c2ccc(N)cc2)nc1`, in assay [7] (setting [10]), the call was inactive.

Take `C[C@]12CCC(=O)C=C1CC[C@@H]1[C@H]3CC[C@](C)(O)[C@@]3(C)CC[C@@H]12`: the Potency in assay [8] was 30.9 µM (active). For the same compound, the result in [6] was inactive.

Consider `CC(C)NCC(O)c1ccc(NS(C)(=O)=O)cc1` (centres undefined), for which the call in assay [7] (setting [10]) was inactive.

Regarding `Cc1nnc2n1-c1ccc(Cl)cc1C(c1ccccc1)=NC2`, the Potency in assay [1] was 4.78 µM (active). Further, in assay [3], the max response was -2.21%.

On to `CCCCOCCOC(=O)c1cccnc1`, for which the call in [7] (setting [10]) was inactive.

On to `CC[C@H]1OC(=O)[C@H](C)[C@@H](O[C@H]2C[C@@](C)(OC)[C@@H](O)[C@H](C)O2)[C@H](C)[C@@H](O[C@@H]2O[C@H](C)C[C@H](N(C)C)[C@@H]2O)[C@](C)(O)C[C@@H](C)CN(C)[C@H](C)[C@@H](O)[C@]1(C)O`, for which the outcome in assay [7] (setting [10]) was inactive.

`CN1C(=O)C(O)N=C(c2ccccc2)c2cc(Cl)ccc21` (centres undefined): in assay [1], the Potency result was “inactive”.

In the case of `Nc1ccc(S(=O)(=O)Nc2ccnn2-c2ccccc2)cc1`, the result in assay [7] (at 17.4 µM (top of the series)) and in [7] (at 44.8 µM (top of the series)) was inactive.

As for `O=C(O)Cc1cccc2ccccc12`, the result in assay [7] (at 44.8 µM (top of the series)) and in [7] (at 92 µM (top of the series)) was inactive.
